Experimental data published in PubChem BioAssay (NCI).
The panel holds about 83,000 compounds, 20% with a hit somewhere; the sample as a whole holds those more often.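 Assay: single dose, 48 h. Readout: percent growth (0 = no net growth; negative = cell death). Active: <10.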 Unmarked numbers belong to inactive results. Activity calls are given as the source filed them.

Experiments:
Assay in all cases: NCI-60 one-dose screen, 48 h (100 = growth as untreated, 0 = no growth, -100 = all killed)
NCI-H23 lung = details: 10 µM unless noted
NCI-H226 lung = details: 10 µM unless noted
NCI-H322M lung = details: 10 µM unless noted
HOP-62 NSCLC = details: 10 µM unless noted
NCI-H460 lung = details: 10 µM unless noted
A549/ATCC NSCLC = details: 10 µM unless noted
786-0 renal = details: 10 µM unless noted
COLO 205 colon = details: 10 µM unless noted
DU-145 prostate = details: 10 µM unless noted
K-562 leukemia = details: 10 µM unless noted
MALME-3M melanoma = details: 10 µM unless noted
MDA-MB-231 breast = details: 10 µM unless noted
SF-268 CNS = details: 10 µM unless noted
SF-295 CNS = details: 10 µM unless noted
SF-539 CNS = details: 10 µM unless noted
UACC-257 melanoma = details: 10 µM unless noted
M14 melanoma = details: 10 µM unless noted
HOP-92 NSCLC = details: 10 µM unless noted
NCI-H522 lung = details: 10 µM
RXF 393 renal = details: 10 µM unless noted

COc1ccc(-c2nnc3c4[nH]cnc4ncn23)c(OC)c1
growth (NCI-H23 lung): 22.3%
growth (NCI-H226 lung): 43.5%
growth (NCI-H322M lung): 32.9%
growth (HOP-62 NSCLC): 25.8%
growth (NCI-H460 lung): 39.4%
growth (A549/ATCC NSCLC): 71.6%
growth (786-0 renal): 21.3%
growth (COLO 205 colon): 32.5%
growth (DU-145 prostate): 26.5%
growth (K-562 leukemia): 11.5%
growth (MALME-3M melanoma): 37.4%
growth (MDA-MB-231 breast): 29%
growth (SF-268 CNS): 33%
growth (SF-295 CNS): 20.1%
growth (SF-539 CNS): 14.6%
growth (UACC-257 melanoma): 40.6%
growth (M14 melanoma): 10.5%

COc1ccc2c(=O)c(OC)c(-c3cc(OC)c(OC)c(OC)c3)oc2c1
growth (NCI-H23 lung): 86.4%
growth (NCI-H226 lung): 91.3%
growth (NCI-H322M lung): 89.1%
growth (HOP-62 NSCLC): 82.8%
growth (NCI-H460 lung): 102%
growth (A549/ATCC NSCLC): 44.1%
growth (786-0 renal): 67.8%
growth (COLO 205 colon): 129%
growth (DU-145 prostate): 109%
growth (K-562 leukemia): 87.1%
growth (MALME-3M melanoma): 113%
growth (MDA-MB-231 breast): 84.1%
growth (SF-268 CNS): 100%
growth (SF-295 CNS): 113%
growth (SF-539 CNS): 91.5%
growth (M14 melanoma): 109%

O=C(CN1CCN(c2ccc(Cl)cc2)CC1)N1CCN(c2nnc(-c3ccc(Cl)cc3)c(-c3ccc(Cl)cc3)n2)CC1
growth (NCI-H23 lung): 85%
growth (NCI-H226 lung): 62%
growth (NCI-H322M lung): 77.9%
growth (HOP-62 NSCLC): 103%
growth (NCI-H460 lung): 75.3%
growth (A549/ATCC NSCLC): 15%
growth (786-0 renal): 80.6%
growth (COLO 205 colon): 90.8%
growth (DU-145 prostate): 87%
growth (K-562 leukemia): 33%
growth (MALME-3M melanoma): 114%
growth (MDA-MB-231 breast): 95.1%
growth (SF-268 CNS): 83.4%
growth (SF-295 CNS): 82.3%
growth (SF-539 CNS): 82.3%
growth (M14 melanoma): 74.3%

C[C@H]1C(=O)N2c3ccccc3[C@@]3(O)C[C@@H](n4cnc5ccccc5c4=O)C(=O)N1[C@@H]23
growth (NCI-H23 lung): 106%
growth (NCI-H226 lung): 98.1%
growth (NCI-H322M lung): 109%
growth (HOP-62 NSCLC): 97.4%
growth (HOP-92 NSCLC): 102%
growth (NCI-H522 lung): 92.5%
growth (786-0 renal): 102%
growth (COLO 205 colon): 110%
growth (DU-145 prostate): 123%
growth (K-562 leukemia): 99.2%
growth (MALME-3M melanoma): 107%
growth (MDA-MB-231 breast): 110%
growth (SF-268 CNS): 112%
growth (SF-295 CNS): 130%
growth (SF-539 CNS): 101%
growth (UACC-257 melanoma): 66.8%
growth (M14 melanoma): 108%

Cc1ccc(C(=O)Cc2ccccc2)c(O)c1
growth (NCI-H23 lung): 101%
growth (NCI-H226 lung): 102%
growth (NCI-H322M lung): 77.6%
growth (HOP-62 NSCLC): 104%
growth (NCI-H460 lung): 111%
growth (A549/ATCC NSCLC): 102%
growth (786-0 renal): 112%
growth (COLO 205 colon): 109%
growth (DU-145 prostate): 101%
growth (K-562 leukemia): 98.8%
growth (MALME-3M melanoma): 115%
growth (MDA-MB-231 breast): 103%
growth (RXF 393 renal): 115%
growth (SF-268 CNS): 97.6%
growth (SF-295 CNS): 107%
growth (SF-539 CNS): 102%
growth (UACC-257 melanoma): 108%
growth (M14 melanoma): 110%

CN1CCN(CCCOc2ccc3ncnc(Nc4ccc(OCc5cccc(F)c5)c(Cl)c4)c3c2)CC1
growth (NCI-H23 lung): 54.9%
growth (NCI-H226 lung): 88.8%
growth (NCI-H322M lung): -9.88% (active)
growth (HOP-62 NSCLC): 19.7%
growth (HOP-92 NSCLC): 35%
growth (NCI-H522 lung): -43.4% (active)
growth (786-0 renal): -86.6% (active)
growth (COLO 205 colon): -46.5% (active)
growth (DU-145 prostate): 18.8%
growth (K-562 leukemia): -26.9% (active)
growth (MALME-3M melanoma): -78.6% (active)
growth (MDA-MB-231 breast): -78.7% (active)
growth (RXF 393 renal): -80.4% (active)
growth (SF-268 CNS): -43% (active)
growth (SF-295 CNS): -57.4% (active)
growth (SF-539 CNS): -88.9% (active)
growth (M14 melanoma): -83.4% (active)

N#Cc1ccc(-c2csc(Nc3ccc4nc5n(c(=O)c4c3)CCC5)n2)cc1
growth (NCI-H23 lung): 105%
growth (NCI-H226 lung): 105%
growth (NCI-H322M lung): 104%
growth (HOP-62 NSCLC): 108%
growth (HOP-92 NSCLC): 169%
growth (A549/ATCC NSCLC): 101%
growth (786-0 renal): 104%
growth (COLO 205 colon): 109%
growth (DU-145 prostate): 109%
growth (K-562 leukemia): 96.8%
growth (MALME-3M melanoma): 102%
growth (MDA-MB-231 breast): 104%
growth (RXF 393 renal): 106%
growth (SF-268 CNS): 106%
growth (SF-295 CNS): 98.2%
growth (SF-539 CNS): 101%
growth (UACC-257 melanoma): 108%
growth (M14 melanoma): 103%

Nc1nc2c(c(=O)[nH]1)C1(C(=O)Nc3ccccc31)c1c(nc(N)[nH]c1=O)N2
growth (NCI-H23 lung): 106%
growth (NCI-H226 lung): 91.5%
growth (NCI-H322M lung): 98.1%
growth (HOP-62 NSCLC): 101%
growth (HOP-92 NSCLC): 96.2%
growth (A549/ATCC NSCLC): 112%
growth (786-0 renal): 108%
growth (COLO 205 colon): 102%
growth (DU-145 prostate): 108%
growth (K-562 leukemia): 115%
growth (MALME-3M melanoma): 99.9%
growth (MDA-MB-231 breast): 98.7%
growth (RXF 393 renal): 96.6%
growth (SF-268 CNS): 104%
growth (SF-295 CNS): 101%
growth (SF-539 CNS): 106%
growth (UACC-257 melanoma): 110%
growth (M14 melanoma): 99.3%

CCCCCCCCCCCCC1CCCC(C)C1 (stereo not drawn)
growth (NCI-H23 lung): 105%
growth (NCI-H226 lung): 99.8%
growth (NCI-H322M lung): 95%
growth (HOP-62 NSCLC): 90.5%
growth (NCI-H460 lung): 101%
growth (A549/ATCC NSCLC): 93.1%
growth (786-0 renal): 92.3%
growth (COLO 205 colon): 98.1%
growth (DU-145 prostate): 109%
growth (MALME-3M melanoma): 93.3%
growth (MDA-MB-231 breast): 105%
growth (RXF 393 renal): 109%
growth (SF-268 CNS): 110%
growth (SF-295 CNS): 90.1%
growth (SF-539 CNS): 118%
growth (M14 melanoma): 106%
